Measurements from PubChem BioAssay AID652257 (The Scripps Research Institute Molecular Screening Center, 2013).
Screen size: about 370,000 compounds; about 4,800 (1.3%) were called active. This is one part of a sample in which actives are shown more often than they occur.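 The calls were made as follows: active = inhibition above about 21% made by adding two undisclosed values (limit read from the data); inactive = the rest.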

Each molecule was assayed against Protein arginine N-methyltransferase 1 (Homo sapiens) (UniProt Q99873) (assay: PRMT1 methyltransferase inhibitors, primary screen, biochemical, fluorescence polarization (AID 652257)). Conditions: recombinant PRMT1, activity-based probe fluorescence polarization; at 2.79 µM; hits give high values.
Protein arginine N-methyltransferase 1 (Homo sapiens), sequence (Q99873 whole entry, looked up): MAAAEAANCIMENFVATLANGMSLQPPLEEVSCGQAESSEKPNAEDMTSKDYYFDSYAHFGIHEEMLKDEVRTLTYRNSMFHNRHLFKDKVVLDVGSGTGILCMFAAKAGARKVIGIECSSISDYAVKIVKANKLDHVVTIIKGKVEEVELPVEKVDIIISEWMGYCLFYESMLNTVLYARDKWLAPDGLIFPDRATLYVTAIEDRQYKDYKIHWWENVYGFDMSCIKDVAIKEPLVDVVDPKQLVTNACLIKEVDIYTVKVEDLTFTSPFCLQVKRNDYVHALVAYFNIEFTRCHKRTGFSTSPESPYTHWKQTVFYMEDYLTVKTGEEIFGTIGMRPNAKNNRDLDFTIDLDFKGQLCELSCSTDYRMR

Structure (SMILES)	inhibition
COc1cc(NC(=S)NNC(=O)CC(C)C)c(OC)cc1Cl	5.88% (inactive)
COc1cc(Cl)cc(C2NC(=O)NC(C)=C2C(=O)NCc2ccccc2)c1O (configuration not stated)	0.85% (inactive)
NC(=O)C1(N2CCCCC2)CCN(C2CC(=O)N(Cc3ccc(N4CCCC4=O)cc3)C2=O)CC1 (configuration not stated)	41.5% (active)
O=S(=O)(c1ccc(SCc2ccccc2)nc1)N1CCCCCC1	-2.5% (inactive)
NNC(=O)c1oc2nc(-c3ccccc3)cc(-c3ccco3)c2c1N	-3.39% (inactive)
O=S(=O)(c1ccc2c(c1)OCCCO2)N1CCN(S(=O)(=O)c2c(F)cccc2F)CC1	-4.09% (inactive)
CCNC(=O)COc1cc(C)c(Br)c(C)c1	-2.57% (inactive)
Cc1nn(C)cc1N1C(=O)c2cccc3c(N)ccc(c23)C1=O	165% (active)
COC(=O)CNC(c1ccccc1Cl)c1cc(Br)ccc1NC(=O)CCN1CCOCC1 (configuration not stated)	21.5% (active)
CCCCCCN1CCS(=O)(=O)N(Cc2ccc(C(F)(F)F)cc2)C(C(=O)OC)C1 (configuration not stated)	0.07% (inactive)
COC(=O)[C@]12C[C@H](CC(=O)NCC34CC5CC(CC(C5)C3)C4)C(=O)N(Cc3ccc(Cl)cc3Cl)C1=C[C@H](COCc1ccccc1)O[C@@H]2C	2.58% (inactive)
CCOC(=O)c1cnc(SCC(=O)Nc2ccccc2C(=O)OC)nc1N	-1.74% (inactive)
Clc1ccc(C2=CSC3=Nc4cccc5cccc(c45)N23)cc1	22.6% (active)
Cc1ccc(-c2nn(-c3cccc(F)c3)cc2CNCCc2ccncc2)o1	-2.78% (inactive)
Cc1ccc(-n2nc(-c3ccco3)cc2C(=O)NCc2cccnc2)cc1	35.6% (active)
CNc1nc(=O)n(C2CCCO2)cc1C (configuration not stated)	4.11% (inactive)
Cc1cc2c(c(=O)n1C)C(C(C)C)C(C#N)=C(N)O2 (configuration not stated)	2.55% (inactive)
CC(=O)OCCN1CCCC12CCC(c1ccccc1)CC2 (configuration not stated)	2.94% (inactive)
N#Cc1ccccc1S(=O)(=O)N1CCN(C(=O)c2cc(-c3ccccc3)nn2-c2ccccc2)CC1	-1.25% (inactive)
Cc1cccc2cc3c(N)c(C(=O)N4CCCc5ccccc54)sc3nc12	38% (active)
CCCC1CCC2(CCCN2CCOC(=O)NCc2ccccc2)CC1 (configuration not stated)	5.29% (inactive)

Structure (SMILES)	inhibition
CN(C)c1ccc(NC(=O)NC2CCCCN(Cc3ccc(Cl)cc3)C2=O)cc1 (configuration not stated)	4.83% (inactive)
CCOC(=O)c1csc(NC(=O)C2CCCN(S(=O)(=O)c3ccc(Cl)s3)C2)n1 (configuration not stated)	-5.11% (inactive)
CC(C)c1ccc(NC2CCCN(C(=O)c3ccncc3)C2)cc1 (configuration not stated)	5.83% (inactive)
COC(=O)c1cc(NS(=O)(=O)c2ccc3c(c2)c(=O)n(C)c(=O)n3C)cc(C(=O)OC)c1	3.19% (inactive)
O=C(c1cc(-c2ccc(Cl)s2)nc2ccccc12)N1CCOCC1	-5.47% (inactive)
NC(=O)C1(N2CCCC2)CCN(Cc2ccccc2)CC1	2.71% (inactive)
O=C(CSc1nnc(-c2ccccn2)n1-c1ccccc1)Nc1ccc2cn[nH]c2c1	1.03% (inactive)
COc1cccc(N(C)C(=O)[C@@H](C)[C@@H](O)c2ccc3ccccc3c2)c1	-1.81% (inactive)
CCC(c1nnnn1Cc1ccco1)N(Cc1cc2cc(OC)ccc2[nH]c1=O)C1CCCCC1 (configuration not stated)	35.9% (active)
C=CCN1C(=O)[C@@H](CC(=O)N2CCN(C(=O)c3ccco3)CC2)[C@]2(C(=O)OC)CCCCC=C12	0.68% (inactive)
Cc1cc2nc(-c3ccc(F)cc3)c(Cc3ccsc3)n2c(C)c1Br	1.03% (inactive)
CC(=O)N1CCCc2cc(S(=O)(=O)N3CCCC(C(=O)N4CCN(c5cccc(Cl)c5)CC4)C3)ccc21 (configuration not stated)	-1.42% (inactive)
Cc1ccc(S(=O)(=O)N2CCN(C(=O)c3ccccc3-c3nc4ccccc4s3)CC2)c(C)c1	6.86% (inactive)
COC(=O)c1c(-c2ccc(OC)cc2)c2c(c3c4ccccc4n(S(=O)(=O)c4ccc(C)cc4)c13)C(=O)N(C)C2	3.01% (inactive)
CC1Cc2ccccc2N1CC(=O)Nc1ccc(S(N)(=O)=O)cc1 (configuration not stated)	-0.96% (inactive)
CC(=O)Oc1ccc(C(C)=O)c2c1OCCO2	-0.56% (inactive)
Cc1nc2sc(C(c3ccco3)N3CCOCC3)c(O)n2n1 (configuration not stated)	49.8% (active)
O=C(C(=O)N1CCN(c2ccccc2)CC1)c1ccc2c(c1)OCO2	0.48% (inactive)
Cc1ccc(OS(=O)(=O)c2ccc(-c3csc(C)n3)s2)c(C)c1	27.8% (active)
O=C(Nc1cccc(Cl)c1)c1cc(S(=O)(=O)N2CCCCC2)c[nH]1	3.07% (inactive)
Cc1nnsc1C(=O)Nc1cccc(Cl)c1C	2.23% (inactive)

Structure (SMILES)	inhibition
CC(C(=O)Nc1ccc(O)c(C(=O)O)c1)N1C(=O)/C(=C/c2cccs2)SC1=S (configuration not stated)	26.4% (active)
Cc1cc2nc(-c3ccco3)c(Cc3cccc(F)c3)n2c(C)c1Br	36.5% (active)
Nc1scc[n+]1Cc1cccc2cccnc12	-6.71% (inactive)
CCC[C@H]1C(=O)CC[C@@]23CCCN2C(=O)CCC[C@@H]13	1.57% (inactive)
Cc1cc(C)c2nc(-c3ccco3)cc(C(=O)O)c2c1	36.4% (active)
CCOC(=O)[C@]12CCCCC/C=C\1N(Cc1ccc(OC)cc1)C(=O)[C@H]2CC(=O)NCc1ccc(C)o1	11.7% (inactive)
COc1ccc(Cl)cc1C=CC=NNC(=O)c1ccncc1	-0.1% (inactive)
Cc1ccc2c(NC(=O)C3CC3)cccc2n1	-1.46% (inactive)
CC(=O)N1CCN(C(=O)c2cc(-c3ccc(Cl)s3)nc3ccccc23)CC1	2.92% (inactive)
COc1ccccc1C(=O)NC1CCCCN(C(C)C)C1=O (configuration not stated)	2.65% (inactive)
CN(C)S(=O)(=O)c1cccc(C(=O)N/N=C\c2ccco2)c1	-2.34% (inactive)
Cc1ccc2nc(SCc3nnc(-c4ccccc4[N+](=O)[O-])o3)c(C#N)cc2c1	-0.9% (inactive)
O=C(/C=C/c1cccc(C(F)(F)F)c1)N1CCN(c2ccccn2)CC1	3.3% (inactive)
Cc1c(C(C)c2ccccc2O)[nH]c2ccccc12 (configuration not stated)	2.86% (inactive)
Cc1ccc(NC(=O)Cn2sc3ccccc3c2=O)cc1	91.8% (active)
CCOc1ccc(-c2nc(C)sc2CC(=O)O)cc1	4.47% (inactive)
CN=C1SC(C(=O)O)CC(=O)N1C (configuration not stated)	0.87% (inactive)
Cc1cccc(NC(=O)CSc2nnc(CCNC(=O)OC(C)(C)C)o2)c1C	-1.24% (inactive)
COc1cc(NC(=O)C2CCCN(S(=O)(=O)c3ccc(C(C)(C)C)cc3)C2)cc(OC)c1 (configuration not stated)	-5.91% (inactive)
COc1ccc(C2NC(=O)C(=O)/C2=C(\O)c2ccc(Cl)cc2)cc1OC (configuration not stated)	1.92% (inactive)
